Activity calls are given as the source filed them.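 The calls were made as follows: active = GFP response above 150% of the DMSO control; inconclusive = Under 70 cell events counted for a yeast strain; inactive = the rest.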

The nature of this test: yeast TOR pathway CIT2-GFP reporter retest – flow cytometry, third cherry pick, single plex, confirmation (AID 504340).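 Also: median GFP fluorescence over all cells with no mother versus daughter split; sample signal as a ratio to the plate DMSO mean so 100% equals DMSO.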 The conditions noted are these: S. cerevisiae CIT2-GFP strain, 3 h, at 10 µM, stronger effect = higher value.
For the molecule `CCN(CC)C(=O)Oc1cc(=O)n(C)c2ccccc12`, the GFP response vs DMSO was 101% (inactive). Then `Nc1cc(C(=O)O)c(N)c2c1C(=O)c1ccccc1C2=O`, with 94.5% (inactive); and `O=C(Nc1ccccc1Cl)ON=C1c2ccccc2-c2ccccc21`, with 116% (inactive); and `Nc1ccc(O)c2c1C(=O)c1ccccc1C2=O`, with 107% (inactive).

Take `COc1ccccc1Nc1nc(NCCO)nc(N)c1[N+](=O)[O-]`: the GFP response vs DMSO is 111% (inactive).

With `Cc1ccc2c(C)ccc(O)c2n1`, the GFP response vs DMSO was 106% (inactive).

On to `OCCNc1ncnc2ccc(Br)cc12`, for which the GFP response vs DMSO was 109% (inactive). Under `O=C(Nc1nc(-c2ccccn2)cs1)c1ccccc1-n1cnnn1` stands 103% (inactive); under `C=CCNc1ncnc2ccc(Br)cc12`, 101% (inactive); under `COc1ccc(OC)c(N/C(C)=C/C(=O)c2ccccc2)c1`, 99.3% (inactive). Then `CC(C)Nc1ncnc2ccc(Br)cc12`, with 96.1% (inactive); and `Cc1ccc(C(=O)Nc2nc(-c3ccccn3)cs2)o1`, with 99.3% (inactive). Under `Cc1ccc2c(Cl)cc(Cl)c(O)c2n1` stands 138% (inactive).

Regarding `O=C(Nc1cccc(Cl)c1)ON=C1c2ccccc2-c2ccccc21`, the GFP response vs DMSO was 101% (inactive). Under `Cc1ccc(C)c(Nc2ncnc(N)c2[N+](=O)[O-])c1` stands 104% (inactive); under `COc1ccccc1OCc1cc(C(=O)N2CCN(C)C(c3ccccc3)C2)no1` (centres undefined), 103% (inactive).

For the molecule `O=C(O)c1ccc2cccc(O)c2n1`, the GFP response vs DMSO is 109% (inactive).

Consider `COc1ccc(N/C(C)=C/C(=O)c2ccccc2)cc1`, for which the GFP response vs DMSO is 94.5% (inactive). Then `COc1ccc(OC)c2c(C)cc(C)nc12`, with 99.3% (inactive). For `COc1cccc2c(Cl)c(CCCl)c(C)nc12`, the GFP response vs DMSO was 111% (inactive). Then `OCCN1CCN(c2ncnc3ccc(Br)cc23)CC1`, with 101% (inactive). Regarding `Oc1c(Br)cc(Br)c2cccnc12`, the GFP response vs DMSO was 189% (active).

In the case of `CC(=O)Nc1ccc(-c2nc3cc(Cl)ccc3o2)cc1`, the GFP response vs DMSO was 91.2% (inactive).

`Cc1cccc(C)c1Nc1ncnc(N)c1[N+](=O)[O-]`: the GFP response vs DMSO was 103% (inactive). Then `Oc1c(Cl)cc(Cl)c2cccnc12`, with 142% (inactive). Then `CCN(CC)c1ncnc2ccc(Br)cc12`, with 97.7% (inactive); and `Nc1cccc2c1C(=O)c1ccc(Cl)cc1C2=O`, with 107% (inactive). In the case of `COc1ccccc1Nc1nc(NCCCN(C)C)nc(N)c1[N+](=O)[O-]`, the GFP response vs DMSO is 107% (inactive). Under `CNc1nc(N)c([N+](=O)[O-])c(Nc2cccc(Cl)c2)n1` stands 480% (active). Under `CCCC(=O)Nn1cnc2c(c1=O)C1(CCCC1)Cc1ccccc1-2` stands 94.5% (inactive); under `COc1cccc2c(O)cc(=O)n(C)c12`, 103% (inactive). As for `O=C(O)c1ccc2cccnc2c1O`, the GFP response vs DMSO was 88% (inactive).

Regarding `O=C(O)c1ccc(C=NNC(=O)c2cccc3ccccc23)cc1`, the GFP response vs DMSO is 106% (inactive). Then `CNc1cccc2c1C(=O)c1ccccc1C2=O`, with 104% (inactive). Then `COC(=O)c1cc(=O)c2cccc(OC)c2[nH]1`, with 101% (inactive); and `COc1ccc(NC(=O)ON=C2c3ccccc3-c3ccccc32)cc1`, with 109% (inactive). Then `COCCCNc1nc(N)c([N+](=O)[O-])c(Nc2cc(OC)ccc2OC)n1`, with 106% (inactive).

For the molecule `Cc1cn2c(N)c(C=C3C=C(Cl)C(=O)C(Cl)=C3)c(=O)nc2s1`, the GFP response vs DMSO is 101% (inactive). Under `Nc1[nH]c(=O)nc(Nc2ccccc2)c1N=O` stands 92.8% (inactive).

For the origin of these results see PubChem BioAssay AID504340 (NMMLSC, 2011).
